From PubChem BioAssay AID2314 (National Center for Advancing Translational Sciences (NCATS), 2010) come the findings set out here.

Structures are written as SMILES. The whole screen tested about 300,000 compounds, of which about 37,000 (12%) were called active. The sample as a whole holds a higher share of actives than the screen did. Unmarked numbers belong to inactive results. Cut-off read from the data, not from the text of the source: active = max response mostly above about 13% (no sharp cut-off); inactive = mostly below about 14%.

A short description of the assay: Cycloheximide Counterscreen for Small Molecule Inhibitors of Shiga Toxin. Note: read at 38.3 µM for the half of the compounds with a filed dose; 0% is about no effect. As to conditions: cell reporter, cycloheximide protein synthesis inhibition counterscreen; active compounds read high. On the technique in general: A counterscreen serves to expose hits that act by an unwanted route or on another target.
On to `CC1CCCCC1NC(=O)C1CCCN1S(=O)(=O)c1cccc2nsnc12` (stereo not given), for which the max response is 3.55%.
On to `CCC(C)(C)NC(=O)C(c1ccc(OC)cc1)N(C(=O)CCC(=O)Nc1cc(C)on1)c1ccc(OC)cc1OC` (stereo not given), for which the max response is -1.05%.
On to `O=C(NNc1c2ccccc2nc2ccccc12)c1cc2ccccc2cc1O`, for which the max response is -1.17%.
As for `OCC1(Cc2ccccc2C(F)(F)F)CCN(Cc2ccncc2)CC1`, the figure is 0.237%.
The result for `COc1ccc(/C=C/C(=O)Nc2ccc(C34CC5CC(CC(O)(C5)C3)C4)cc2)cc1OC` reads 36.8% (active); that for `Cc1c(C(=O)NCCN(C)C)oc2ccc(S(=O)(=O)N3CCCC3)cc12`, 2.66%; that for `COc1ccc(NC(=O)NCCN2CCN(c3ccc(C)cc3)CC2)c(Cl)c1`, -1.67%.
As for `O=C(CN1CCN(c2ccccc2F)CC1)c1ccc2c(c1)OCO2`, the figure is 16.8% (active); as for `COc1cccc(C2CC(c3cccs3)=NN2C(=O)CSC2=NCCS2)c1OC` (stereo not given), -1.93%.
With `Cc1ccc(C(=O)NCCN2CCOCC2)cc1C`, the max response is 0.531%.
Consider `CC(OC(=O)c1ccc2noc(-c3ccccc3)c2c1)C(N)=O` (stereo not given), for which the max response is 2.78%.
As for `CC1CCN(CCCNC(=O)CN2C(=O)CSc3ccc(S(=O)(=O)N4CCCCC4)cc32)CC1`, the max response was -0.237%.
Take `CN(Cc1ccc(F)cc1)C(=O)COc1ccc2ccccc2c1`: the max response is 20.1%.
On to `COc1ccc(Cl)cc1NS(=O)(=O)c1cccc(C(=O)NCC2CCCO2)c1` (stereo not given), for which the max response was -3.64%.
In the case of `O=C(NCCCN1CCOCC1)c1cc(-c2cccc(O)c2)on1`, the max response is 2.22%.
Regarding `O=C(CCS(=O)(=O)c1ccccc1)NC1CCCC1`, the max response is 49.1% (active).
Consider `COc1ccc(N2CCN(S(=O)(=O)CCNC(=O)C34CC5CC(CC(C5)C3)C4)CC2)cc1`, for which the max response is -6.7%.
On to `O=C(CN1C(=O)CC(c2ccccc2)=Nc2ccccc21)NC1CCCCC1`, for which the max response is -1.57%.
As for `N#C/C(=C/c1cccc([N+](=O)[O-])c1)c1nnc2n1CCCCC2`, the figure is -4.02%.
As for `Cc1ccc(-c2nc(CSCC(=O)NC3CCN(Cc4ccccc4)CC3)c(C)o2)cc1`, the max response is -6.12%.
On to `O=C(Nc1ccc(Sc2ccc(Br)cc2)cc1)c1ccco1`, for which the max response is 35.2% (active).
Turning to `CN1CCN(c2ccccc2NC(=O)COc2ccc(C3CCCCC3)cc2)CC1`, the max response was -1.31%.
Take `CCNC(=O)c1cnn(-c2ccccc2)c1-c1ccccc1`: the max response is -0.397%.
As for `O=S(=O)(Cc1noc(-c2ccc(OC(F)(F)F)cc2)n1)c1ccc(F)cc1`, the figure is 22.3% (active); as for `CC(Sc1nc(-c2ccccc2)cc(C(F)(F)F)n1)C(=O)Nc1ccc2c(c1)OCO2` (stereo not given), -1.84%.
`CCc1ccc(-c2nc(SCC(=O)NC3CCCC3)n[nH]2)cc1`: the max response was 18.2% (active).
For the compound `Cc1nccc(-c2ccc(-n3c(C)ccc3C)cc2)n1`, the max response was 1.97%.
As for `COc1cccc(NC(=O)c2nn(C34CC5CC(CC(C5)C3)C4)cc2[N+](=O)[O-])c1`, the figure is 13.1%; as for `CSc1ncccc1C(=O)NC1CCCCCC1`, 19.5%; as for `COc1cccc(-c2noc(C3CCCN(C(=O)c4ccc(F)cc4)C3)n2)c1` (stereo not given), 20.6% (active).
`COc1cc(NC(=O)c2ccc(-c3csc(C)n3)cc2)c(OC)cc1Cl`: the max response is -4.02%.
Take `O=C(NCc1ccco1)c1sc2cccc(F)c2c1Cl`: the max response is 24.8% (active).
As to `Cc1c(CCC(=O)O)c(=O)oc2c(C)c(OCc3ccccc3Cl)ccc12`, the max response was 1.9%.
`O=C1CCC(=O)N1c1ccc(NCCc2ccccc2F)c([N+](=O)[O-])c1`: the max response is 21.6% (active).
As for `O=C1Nc2cc(C(=O)N3CCC(N4CCCCC4)CC3)ccc2S/C1=C\c1ccccc1`, the figure is -5.33%; as for `CCO[C@H]1OC(C(=O)N2CCCCCCC2)=C[C@@H](c2ccc(C(F)(F)F)cc2)[C@@H]1CCCO`, -3.3%.
With `Cc1cc(C)cc(NC(=O)C2CCCN2S(=O)(=O)c2cccc3cccnc23)c1` (stereo not given), the max response was 0.222%.
The result for `CCc1ccc(-c2cc(C(=O)NN3CCN(C)CC3)c3ccccc3n2)cc1` reads 21.6% (active); that for `O=C(O)CN1c2cccc3cccc(c23)S1(=O)=O`, 8.16%.
As for `COc1cc(NC(=O)c2ccccc2)c(OC)cc1NC(=O)Cc1ccccc1`, the max response is -0.835%.
For the compound `CCOc1ccc(C(O)Cn2c(=N)n(CCN3CCCCC3)c3ccccc32)cc1` (stereo not given), the max response was -4.27%.
For the compound `COc1ccc(-n2cc(CN(C)Cc3n[nH]c(=O)[nH]3)c(-c3cccc(F)c3)n2)cc1`, the max response is 4.9%.
Take `COc1ccccc1C(=O)CSc1cccc[n+]1[O-]`: the max response was 9.7%.
As to `O=C(Cc1ccc([N+](=O)[O-])cc1)Nc1ccc(C(=O)N2CCOCC2)cc1`, the max response is -1.78%.
For the compound `Nc1nonc1-n1nnc(C(=O)N/N=C\c2ccncc2)c1CN1CCCCC1`, the max response is -1.14%.
In the case of `CCOC(=O)c1nc(Nc2ccc(C(=O)OC)cc2)c2ccccc2n1`, the max response was 9.36%.
Consider `COCCCNC(=O)C1CC(=O)N(CCc2ccc(F)cc2)C1` (stereo not given), for which the max response is -0.645%.
In the case of `CCOC(=O)[C@@H]1[C@H]2COc3cc(OC)ccc3[C@H]2N2C(=O)N(c3ccc(F)cc3)C(=O)[C@]12C`, the max response is 0.485%.
The result for `COc1ccc(/C=C/C(=O)Nc2ccc3c(c2)OCCO3)cc1OC` reads 34.3% (active); that for `C/C(CC(=O)N1CCN(C=O)CC1)=N\NC(=O)c1ccc(Br)cc1`, 7.55%.
As for `COc1ccccc1C(=O)N/C(=C/c1ccco1)C(=O)Nc1ccc(C(=O)O)cc1`, the max response was -3.58%.
On to `Cc1nn(-c2ccccc2)c(C)c1NC(=O)CCl`, for which the max response was 17.3%.
Regarding `Cc1ccc(C(=O)Nc2ccc3c(c2)OCO3)cc1S(=O)(=O)N1CCCCC1`, the max response was 19.6% (active).
As for `CS(=O)(=O)Nc1cccc(-c2cn3ccccc3n2)c1`, the figure is 19.3% (active); as for `CCCn1c(C2CCCN2c2nc(-c3ccc(C)cc3)cs2)nc2cc(Cl)c(N3CCCCC3)cc21` (stereo not given), 2.93%; as for `Cc1cc(NC(=O)c2cc(-c3cccs3)on2)nn1Cc1ccc(Cl)cc1`, 9.8%.
Regarding `CC(C)CC(=O)NC(=S)NNC(=O)c1cccc([N+](=O)[O-])c1`, the max response was 4.5%.
As to `CCOc1cc2[nH]c(=S)n(Cc3ccc(C(=O)N4CCN(C)CC4)cc3)c(=O)c2cc1OCC`, the max response is -1.74%.
With `O=S(=O)(c1ccc2c(c1)OCCCO2)N1CCN(S(=O)(=O)c2c(F)cccc2F)CC1`, the max response is 3.98%.
With `COc1ccc(NC(=O)C(NC(C)=O)C(=O)NCc2ccccc2Cl)cc1` (stereo not given), the max response is 1.56%.
